Here are results for 25 compounds from PubChem BioAssay (Tox21).

A short description of assay [1]: qHTS assay for small molecules that induce genotoxicity in human embryonic kidney cells expressing luciferase-tagged ATAD5 (AID 651632). Further: nearly all actives have a fitted effect of over 15% in size. Put shortly:
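Luminescent reporter readout, HEK293T ATAD5-luc line: 16 hr drug exposure (37C, 5% CO2) followed by Amplite, 30 min RT.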
Background: Quantitative high-throughput screening tests each substance at several concentrations.

Assay [2] is described as follows: qHTS assay for small molecule agonists of the p53 signaling pathway - cell viability (AID 651633; calls by dose curve; further: nearly all actives have a fitted effect of over 30% in size; further: potency means the concentration at half of the fitted maximal effect;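 on activity change, negative = cytotoxicity: p53RE-bla HCT reporter cells with a stable beta-lactamase p53 reporter; series mostly up to about 83 µM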). Put shortly:
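p53RE-bla cells were treated with compound for 16 hours at 37 C. Cytotoxicity was then measured as CellTiter-Glo luminescence after 30 min at room temperature.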

Assay [3] is described as follows: qHTS assay for small molecules that induce genotoxicity in human embryonic kidney cells expressing luciferase-tagged ATAD5 - cell viability (AID 651634; calls by dose curve; further: nearly all actives have a fitted effect of over 25% in size; further: potency means the concentration at half of the fitted maximal effect). Summed up: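 Viability read: CellTiter-Fluor fluorescence, 30 min at 37C. Cells: HEK293T, luciferase-tagged ATAD5. Exposure: 15.5 hr, 37C, 5% CO2, compound or DMSO vehicle.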
Assay [4] can be described thus: qHTS assay for small molecule disruptors of the mitochondrial membrane potential - cell viability (AID 720634; calls by dose curve;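 further: human HepG2 liver cancer cells; series mostly up to about 83 µM; nearly all actives have a fitted effect of over 20% in size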). Put shortly:
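HepG2, 1 hr compound, 37 C. ATP luminescence via CellTiter-Glo, 30 min RT, same well as m-MPI.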

A short description of assay [5]: qHTS assay for small molecule disruptors of the mitochondrial membrane potential (AID 720635). Further: potency means the concentration at half of the fitted maximal effect. Summed up: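 HepG2 cells exposed to compound 1 hr at 37C, then Mito-MPS dye 30 min. Ratio read of aggregate (540/590 nm) versus monomer (490/535 nm) fluorescence.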
Assay [6] in a line: qHTS assay to test for compound auto fluorescence at 590 nm (red) in HepG2 cells (AID 720674). Put shortly: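 HepG2 cells, 2,000 per well in MEM with 10% FBS, attached overnight at 37 C, then got 23 nL compound or DMSO. After 1 hr at 37 C, 5% CO2, red fluorescence was read at 540/590 nm against Rose Bengal sodium as reference.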
The nature of assay [7]: qHTS assay to test for compound auto fluorescence at 535 nm (green) in HepG2 cells (AID 720675).
The nature of assay [8]: qHTS assay to test for compound auto fluorescence at 460 nm (blue) in HEK293 cells (AID 720678). Put shortly:
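Triamterene serves as the blue fluorophore standard. Compound signal at 405/460 nm is read in HEK293 wells (2,000 cells, 10% dialyzed FBS) after overnight treatment at 37C.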

A short description of assay [9]: qHTS assay to test for compound auto fluorescence at 590 nm (red) in HEK293 cells (AID 720679). Summed up: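 We plated HEK293 cells in 10% dialyzed FBS medium, let them adhere for 4-5 hr, then added 23 nL compound. Overnight at 37C and 5% CO2 preceded fluorescence measurement at 540/590nm.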
Assay [10] can be described thus: qHTS assay for small molecule agonists of the p53 signaling pathway (AID 651631; calls by dose curve; further: nearly all actives have a fitted effect of over 15% in size). Put shortly:
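Stably transfected HCT-116 cells (beta-lactamase behind p53 response elements) get compounds after a 5 h settling period; 16 h later at 37 °C, FRET substrate is loaded and fluorescence read after 2 h.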

A number with no mark means an inactive call. Records with an inconclusive call do not appear. Activity calls are given as the source filed them. Unless noted, the call rests on the fitted dose curve; in most records, active means well fitted curve in the direction sought with a large enough effect in the repeat runs; inconclusive means weak or mixed curves; inactive means no such curve, though single readings can be large; an effect the other way counts as inactive or inconclusive.
On the % scale 0 is the no-effect control and ±100 the full control effect.

On to `ON(Cc1ccccc1)Cc1ccccc1`, for which the Potency result in assay [1], in [2], in [3], in [4], in [5] and in assay [8] was “inactive” in each case. For the same compound, the result in assay [6], in assay [7] and in [9] was inactive.

Take `CCCCC(CC)CNCC(CC)CCCC` (stereo not given): the Potency entry in assay [1], in assay [2], in assay [3], in assay [4], in [5] and in assay [8] was “inactive” each time. In addition, the compound was classed as inactive in assay [6], in assay [7] and in assay [9].

Take `NC(=O)Nc1ccc(Cl)c(Cl)c1`: the Potency result in assay [1], in assay [2], in assay [3], in assay [4] and in assay [8] was “inactive” throughout. The Potency in [5] is 48.4 µM (active). In addition, the result in assay [6], in assay [7] and in [9] was inactive.

For the compound `C[C@]12CCC(=O)C=C1C=C[C@@H]1[C@@H]2CC[C@@]2(C)[C@H]1CC[C@@]21CCC(=O)O1`, the Potency entry in assay [10], in assay [1], in [3], in [4], in [5] and in assay [8] was “inactive” throughout. Also, the outcome in [6] and in assay [9] was inactive.

Turning to `O=C(C(=O)c1ccccc1)c1ccccc1`, the Potency entry in [10], in assay [2], in assay [3], in assay [4] and in assay [8] was “inactive” in each case. Moreover, the outcome in assay [6], in assay [7] and in assay [9] was inactive.

For the compound `NC(=O)Nc1ccc(Cl)cc1`, the Potency entry in assay [1], in assay [2], in assay [3], in assay [4], in assay [5] and in assay [8] was “inactive” each time. Besides, the compound was called inactive in assay [6] and in assay [9].

`OCC1CC=CCC1` (stereo not given): the Potency entry in [1], in assay [2], in assay [3], in assay [4] and in assay [8] was “inactive” throughout. The result in assay [6], in assay [7] and in assay [9] was inactive.

On to `Cc1ccc(/C=N/n2c(-c3ccccc3)csc2=S)cc1`, for which the Potency result in [1], in assay [2], in assay [3] and in assay [8] was “inactive” in each case. Moreover, in [5], the Potency was 18.8 µM (active). For the same compound, the outcome in [6], in [7] and in [9] was inactive.

On to `CC(C)C(OC(=O)c1ccccc1)C(C)(C)COC(=O)c1ccccc1` (stereo not given), for which the Potency entry in assay [1], in assay [2], in assay [3] and in assay [8] was “inactive” throughout. In addition, the Potency in assay [5] is 27.3 µM (active). In addition, the result in assay [6] and in [9] was inactive.

For `O=C(CCC1CCN(Cc2ccccc2)CC1)c1ccc2c(c1)NCCCC2`, the Potency result in [1], in assay [2], in [3] and in assay [8] was “inactive” each time. In addition, the compound was classed as inactive in [6], in assay [7] and in assay [9].

For `CC1=C(C=O)C(C)(C)CCC1`, the Potency entry in assay [1], in assay [2], in assay [3] and in assay [4] was “inactive” each time. In addition, the call in assay [6], in [7] and in assay [9] was inactive.

Turning to `OC(CCCN1CCCCC1)(c1ccccc1)c1ccccc1`, the Potency entry in assay [1], in assay [2], in assay [3], in assay [4] and in [8] was “inactive” each time. In addition, the outcome in [6], in [7] and in assay [9] was inactive.

As for `CO[Si](C)(OC)OC`, the Potency entry in assay [1], in assay [2], in assay [3] and in [4] was “inactive” throughout. The outcome in assay [6], in [7] and in assay [9] was inactive.

`Cc1c(C(=O)NN2CCCCC2)nn(-c2ccc(Cl)cc2Cl)c1-c1ccc(Cl)cc1`: the Potency result in assay [1], in assay [3], in assay [4] and in assay [8] was “inactive” in each case. Besides, in [2], the Potency is 23.7 µM (active). Moreover, the compound was classed as inactive in assay [6], in [7] and in assay [9].

Consider `CC1=NN(c2ccc(C(=O)O)cc2)C(=O)C1`, for which the Potency result in assay [1], in assay [2], in assay [3] and in [8] was “inactive” throughout. In addition, the result in assay [6], in assay [7] and in [9] was inactive.

For the compound `CCCOc1ccc(S(=O)(=O)N2CCN(CC)CC2)cc1-c1nc2c(CC)n(Cc3ccccn3)nc2c(=O)[nH]1`, the Potency entry in assay [1], in [2], in [3] and in assay [8] was “inactive” throughout. The result in [6], in [7] and in assay [9] was inactive.

On to `CCN(Cc1cccc(S(=O)(=O)O)c1)c1ccc(C(=C2C=CC(=[N+](CC)Cc3cccc(S(=O)(=O)[O-])c3)C=C2)c2ccccc2)cc1`, for which the Potency result in assay [1], in assay [2], in assay [3] and in assay [4] was “inactive” throughout. The compound was called inactive in assay [6], in assay [7] and in assay [9].

`C=CC(C)(C)CC(=O)OC`: the Potency result in assay [1], in assay [2], in assay [3] and in assay [4] was “inactive” each time. Further, the call in assay [6] and in assay [9] was inactive.

Consider `CCCC(=O)O[C@]1(C(=O)COC(=O)CC)CC[C@H]2[C@@H]3CCC4=CC(=O)CC[C@]4(C)[C@H]3[C@@H](O)C[C@@]21C`, for which the Potency entry in [1], in assay [2], in [3], in assay [4] and in assay [8] was “inactive” in each case. The result in [6], in assay [7] and in [9] was inactive.

Take `O=Cc1c(Cl)cccc1Cl`: the Potency entry in assay [1], in assay [2], in assay [3] and in assay [8] was “inactive” each time. Further, the outcome in assay [6], in assay [7] and in assay [9] was inactive.

As for `[O]=[Bi]`, in assay [1], the activation is 1.52% [at 8.08 µM]. In addition, the activity change, negative = cytotoxicity in assay [2] was 9.6% [at 8.08 µM]. The activity, negative = cytotoxicity in [3] is 17.3% [at 8.08 µM]. Moreover, in [6], the fluorescence, relative to Rose Bengal was -0.152% [at 3.72 µM]. Moreover, in assay [7], the fluorescence, % of fluorescein control is 0.162% [at 3.72 µM]. Further, the fluorescence, % of triamterene in [8] was -0.117% [at 3.72 µM]. Also, the fluorescence, % of fluorescent control in [9] is 0.261% [at 3.72 µM].

Take `CCOC(=O)OCC`: the Potency entry in assay [1], in [2], in assay [3] and in [8] was “inactive” throughout. Moreover, the result in assay [6], in [7] and in [9] was inactive.

With `CCCCCCCCCCCC(=O)[O][Sn]([CH2]CCC)([CH2]CCC)[O]C(=O)CCCCCCCCCCC`, the Potency entry in assay [1], in [2], in [3], in [5] and in assay [8] was “inactive” each time. The compound was called inactive in assay [6], in [7] and in [9].

In the case of `NC(=O)N(O)[C@@H]1C=C[C@H](Oc2cccc(Oc3ccc(F)cc3)c2)C1`, the Potency result in assay [1], in assay [2], in [3] and in assay [8] was “inactive” throughout. In addition, the compound was classed as inactive in assay [6], in assay [7] and in [9].

`Cc1cc(S(=O)(=O)O)ccc1N=Nc1c(O)ccc2ccccc12`: the Potency entry in assay [1], in [2], in assay [4] and in assay [8] was “inactive” throughout. The Potency in [3] is 48.6 µM (active). Also, the compound was classed as inactive in assay [6], in [7] and in [9].
